# Assay outcomes as filed in PubChem.
# Only a selection was taken, and hits are over-represented in it overall.
# FECH inh: human FECH heme synthesis enzyme inhibition; P22830; purified FECH, Ni-mesoporphyrin absorbance 550 nm; calls only at 10 µM (by protocol); actives 3.3% (n = 20,000); AID 1671448;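 active = enzyme reaction rate more than 3 SD below the solvent-only control wells on the same plate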;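 note: lower slope than DMSO wells means FECH inhibition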
# Target sequence (P22830 whole entry, looked up): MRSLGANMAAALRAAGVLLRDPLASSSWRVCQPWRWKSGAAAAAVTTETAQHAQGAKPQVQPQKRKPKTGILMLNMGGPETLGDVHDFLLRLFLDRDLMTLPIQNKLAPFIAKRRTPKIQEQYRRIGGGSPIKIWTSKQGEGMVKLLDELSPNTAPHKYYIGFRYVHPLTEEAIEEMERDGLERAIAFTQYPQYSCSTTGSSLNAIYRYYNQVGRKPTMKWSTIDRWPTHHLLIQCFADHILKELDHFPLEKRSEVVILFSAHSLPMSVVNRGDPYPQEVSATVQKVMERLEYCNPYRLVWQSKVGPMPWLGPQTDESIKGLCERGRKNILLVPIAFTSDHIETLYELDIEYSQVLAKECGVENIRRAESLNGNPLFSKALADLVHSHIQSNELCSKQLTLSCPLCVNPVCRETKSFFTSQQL
# Active calls of the source: *; i = inactive; + = active, no number.
SMILES,FECH inh
COC(=O)CC1=CC(=O)N(CC(=O)Nc2cccc(C(F)(F)F)c2)c2ccccc2N1,i
Cc1cccc(N(Cc2nc3nc(C)cc(C)n3n2)C(=O)c2ccccc2C)c1,+
Cc1cccc(C(C)C)c1NC(=O)CN1c2ccc(Br)cc2-c2ccccc2S1(=O)=O,i
O=c1cc(CNc2ccc(Cl)cc2)nc2nc(NCc3ccccc3)[nH]n12,+
O=C(CN1CCCN(Cc2cccc(Cl)c2)S1(=O)=O)Nc1cccc(Cl)c1,i
COc1cc(N(C)CCc2noc(C(C)C)n2)ncn1,i
Cc1ccc(NC(=O)CN2CCN(Cc3ccccc3C)S2(=O)=O)c(C)c1,+
Cn1cnc(-c2ccccc2)c1-c1cccc2cnccc12,i
COc1ccc(F)c(F)c1CN1CCN(Cc2ncccc2C)CC1,i
O=C(NCc1ccccn1)c1nc(N2CCOCC2)c2oc3ccccc3c2n1,i
CC(=O)Nc1ccc(S(=O)(=O)N2CCN(c3nc(C)cc(N4CCCCC4)n3)CC2)cc1,+
CCC(NC(=O)c1ccccc1-n1cncn1)c1ccnn1C (centres undefined),i
Cc1ccc(-c2nc3cccnc3n2CCNS(=O)(=O)c2ccc(C)cc2)cc1,i
COc1ccc(N2C(=O)CCS2(=O)=O)cc1S(=O)(=O)Nc1cc(C)ccc1C,i
O=C(NC1CCc2ccccc21)c1nc[nH]c1C(=O)NCc1ccccn1 (centres undefined),+
O=C(O)C1CN(c2ccc3cccc(Cl)c3n2)CCN1 (centres undefined),i
c1ccc(-c2n[nH]c(Cn3cnc(-c4ccccc4)c3-c3cnc[nH]3)n2)cc1,i
O=C(CCn1cnc2ccccc21)N1CC[C@@H](c2ccc(F)cc2)[C@H](O)C1,i
CC(C)c1ccc2c(c1)-c1ccccc1S(=O)(=O)N2CC(=O)NCc1ccncc1,+
CCc1ccc2c(c1)-c1ccccc1S(=O)(=O)N2CC(=O)NCCc1ccc(OC)c(OC)c1,i
O=C(c1csc(S(=O)(=O)Nc2cccc(C(F)(F)F)c2)c1)N1CCCC1,i
CCOC(=O)c1ccc(NC(=O)CCc2nc(-c3cc4ccc(C)cc4[nH]c3=O)no2)cc1,i
CCCc1c(C)nc2ncnn2c1Sc1ccc(NC(=O)c2ccc(C(C)(C)C)cc2)cc1,i
Cc1ccccc1CN1CCN(Cc2ccccc2C)S1(=O)=O,+
COc1ccc(CNCC(=O)Nc2cnccn2)c(F)c1F,i
SMILES,FECH inh
CCCn1cnc2nc(CSc3ccccc3NC(=O)c3ccc(F)cc3)cc(=O)n21,+
CCCCNC(=O)CSC1=NS(=O)(=O)c2ccccc2N1CC,+
CCOc1ccc(CC(=O)Nc2cc(C)nn2-c2ncnc3c2cnn3-c2cccc(Cl)c2)cc1,i
OC1CCCN(c2ccnc(N3CCOc4ccccc4C3)n2)C1 (centres undefined),i
Cc1ccc(-n2c(CN3CCN(S(=O)(=O)c4cccs4)CC3)nc3cccnc32)cc1,+
Cn1cc(C2c3nc[nH]c3CCN2Cc2cccc3cccnc23)cn1 (centres undefined),i
CCCN(Cc1nccn1C)C(=O)c1cc2cc(C)ccc2nc1C,i
Cc1ccc2[nH]c3c(=O)n(CCC(=O)NCCc4ccc(S(N)(=O)=O)cc4)cnc3c2c1,i
Cc1ccc(NCc2cc(=O)n3[nH]c(NCc4ccc(F)cc4)nc3n2)cc1,i
CSc1nc(NCCC2=CCCCC2)c(C#N)c(-c2ccccc2)n1,+
Cc1ccc(C(=O)Nc2ccc(Nc3nc(C)cc(N(C)C)n3)cc2)cc1,i
CC(=O)Nc1ccc(-c2nc(-c3ccc4c(c3)Sc3ccccc3C(=O)N4C)no2)cc1,i
COc1ccc(CNc2nc3nc(CN4CCC(C)CC4)cc(=O)n3[nH]2)cc1,i
O=C(CCC(=O)N1CCc2cc(S(=O)(=O)NCc3ccco3)ccc21)N1CCCCCC1,i
Cc1cc(N2CCCC2)nc(Nc2ccc(NC(=O)CCc3ccccc3)cc2)n1,i
CCc1c(C)nc2ncnn2c1Sc1ccc(NC(=O)Nc2ccccc2)cc1,i
Cc1cccc(N2C(=O)N(Cc3ccc(C)c(C)c3)c3ccccc3S2(=O)=O)c1,+
Cc1cc(C)n2nc(CN(C(=O)c3ccccc3C)c3cccc(Cl)c3)nc2n1,i
OCCN(Cc1ccc2c(c1)OCCO2)Cc1cccs1,i
Cn1c(=O)c(C(=O)Nc2ccc(F)cc2)nc2ccccc21,i
COc1ccccc1CNc1nc2nc(CNc3ccccc3OC)cc(=O)n2[nH]1,i
CCC(=O)Nc1ccc(Sc2c(CC)c(C)nc3ncnn23)cc1,i
Cc1ccccc1-c1nc(Cn2ccnc2-c2ccccn2)c(C)o1,i
Cc1nc(CCNC(=O)[C@H](N)CC(C)C)sc1C,i
COc1ccc(CNc2nccc(N3CCC(O)CC3)n2)c(OC)c1,i
SMILES,FECH inh
CCC(NC(=O)Cn1cc(C)c(=O)[nH]c1=O)c1nc(C)c(C)s1 (centres undefined),i
Cc1ccccc1-c1nc2nc(CNc3ccc(Br)cc3)cc(=O)n2[nH]1,+
CCc1c(C)nc2ncnn2c1Sc1ccc(NC(=O)c2ccccc2C)cc1,+
O=C(NC1CC1)C1CCCN(C2CCN(c3cc(C4CC4)ncn3)CC2)C1 (centres undefined),i
CC(C)C1CN(C(=O)Cn2cccnc2=O)CCCN1CC1CC1 (centres undefined),i
COc1ccccc1-c1cccc(C(=O)NCCS(C)(=O)=O)c1,i
COc1ccccc1NC(=O)CN1CCCN(Cc2ccc(Cl)cc2)S1(=O)=O,i
CCc1cn[nH]c1C1CCN(Cc2cc3c(cc2OC)OCCCO3)CC1,i
CCOc1ccc(CCNC(=O)c2cccn2-c2nnc(N3CCCCC3)s2)cc1,i
Cc1ccc(NC(=O)CN2CCCN(Cc3cccc(F)c3)S2(=O)=O)cc1C,i
Cc1cc2nc(CN3CCC4(CC3)c3ccccc3CC4O)cc(=O)n2[nH]1 (centres undefined),i
Cc1ccc(NC(=O)CC(=O)NCCSc2nccn2C)c(C)c1,i
CCN1CCN(Cc2cc(=O)n3[nH]c(-c4ccc(C(C)(C)C)cc4)nc3n2)CC1,i
CC1CCCCN1Cc1cc(=O)n2[nH]c(-c3ccc(C(C)(C)C)cc3)nc2n1 (centres undefined),i
c1cncc(CNc2cc(-c3cnn4cccnc34)c3cc[nH]c3n2)c1,i
Cc1ccc(C)c(OCc2cc(C(=O)NCc3nnc4n3CCC4)no2)c1,+
CCCN(Cc1ccc(SC)cc1)C(=O)c1cnc2ccccn2c1=O,i
CCc1ccc(Cn2c(CNS(=O)(=O)c3ccc(C)cc3)nc3cccnc32)cc1,i
Clc1ccc(Nc2nc(NCCc3ccccc3)nc3c2cnn3-c2ccccc2)cc1,i
CCCN(CC#Cc1ccccc1)C(=O)c1ccc2c(c1)nnn2C,i
O=C(NCCc1c[nH]c2ccccc12)c1nc[nH]c1C(=O)NCc1ccccn1,i
COCc1ccc(C(=O)Nc2cc(C(N)=O)ccc2N2CCCCC2C)o1 (centres undefined),i
COc1cccc(Nc2nc(N(C)C)nc3c2cnn3-c2ccccc2)c1,i
Cc1ccc(Nc2nc(N3CCN(C)CC3)nc3c2cnn3-c2ccccc2)cc1C,i
CCCC(=O)Nc1ccc(Sc2c(CCC)c(C)nc3ncnn23)cc1,+
Cc1ccc2nc(C)c(C)c(C(=O)NCCN(C)S(C)(=O)=O)c2c1,i
O=S(=O)(c1ccccc1)N1CCC(n2c(C(F)(F)F)nc3cccnc32)CC1,i
